The source of these data is PubChem BioAssay.

Results filed as inconclusive are left out. Activity calls are given as the source filed them. Unless noted, the rule behind the calls is not given here.

Experiment [1] can be described thus: compounds altering circadian rhythm period length – cell-based, LOPAC library, luminescence reporter (AID 2774).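 Note: values are relative to mean of DMSO wells on each plate.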 To be noted: circadian reporter cells, at 7 µM, actives lie on both sides.
The test system of experiment [2] is Hepatitis C virus NS3 helicase. The experiment is described as follows: blockers of NS3h binding to ssDNA – biochemical, fluorescence polarization, LOPAC1280 library, primary screen (AID 687035; in the data active = inhibition above about 37%). The settings on record: Purified HCV NS3 helicase, Cy5-dT15 ssDNA binding fluorescence polarization; stronger effect = higher value; concentration not given here. (In general: Fluorescence polarisation rises when a labelled molecule tumbles more slowly, as on binding a larger partner.)

Experiment [3] can be described thus: compounds altering Cy5-DNA-NS3h complex signal – biochemical, LOPAC1280, artefact control for HCV NS3 helicase inhibitor project (AID 687037). To be noted: Cy5-DNA-NS3h complex fluorescence interference counterscreen.
A short description of experiment [4]: blockers of cellular phospholipid synthesis – cell-based, LOPAC library, screen 4, primary screen (AID 1347384). The settings on record: animal cells, phospholipid biosynthesis inhibition screen; at 10 µM.
Experiment [5] in a line: GFP-Q80 aggregate reduction, neuronal-like cells, cell-based, NGF-treated PC12, GFPQ80 (AID 1614).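 Note: lower means fewer inclusions and 0 means no inclusions at all.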 To be noted: PC12 NGF-treated GFP-polyQ80 inclusion reduction.
Experiment [6] in a line: viability loss in pontine glioma line – cell-based, SU-DIPG-XVII, MIPE5.0, CellTiter-Glo, qHTS, dose response (AID 1347060; cut-off not given, nearly all actives have AC50 up to about 26 µM). The settings on record: CellTiter-Glo ATP luminescence. In general terms: In ATP-based viability assays light output follows the ATP content of the culture.
A short description of experiment [7]: viability loss in pontine glioma line – cell-based, SU-DIPG-XIII, MIPE4.0, CellTiter-Glo, qHTS, dose response (AID 1347061; cut-off not given, nearly all actives have AC50 up to about 37 µM;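 note: cells exposed to compound for 48 hours before readout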). The settings on record: CellTiter-Glo ATP luminescence.
Experiment [8] can be described thus: viability loss in pontine glioma line – cell-based, JHH-DIPG-1, MIPE4.0, CellTiter-Glo, qHTS, dose response (AID 1347062; cut-off not given, nearly all actives have AC50 up to about 27 µM;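 for AC50: cells exposed to compound for two days before readout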). To be noted: JHH-DIPG-1 viability, CellTiter-Glo ATP luminescence.
The nature of experiment [9]: viability loss in pontine glioma line – cell-based, SU-DIPG-XXV, MIPE5.0, CellTiter-Glo, qHTS, dose response (AID 1347065; cut-off not given, nearly all actives have AC50 up to about 26 µM;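 note: cells exposed to compound for 48 hours before ATP readout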). To be noted: CellTiter-Glo ATP luminescence.
The nature of experiment [10]: growth inhibition of DIPG cells – cell-based, MIPE4.0 library, CellTiter-Glo luminescence, qHTS (AID 1347066; cut-off not given, nearly all actives have AC50 up to about 30 µM;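 note: cells exposed to compound for 48 hours before readout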). The settings on record: SU-DIPG-VI viability, CellTiter-Glo ATP luminescence.
The nature of experiment [11]: JHH-DIPG-1 glioma cell viability, MIPE5.0 library, CellTiter-Glo luminescence, qHTS (AID 1347067; cut-off not given, nearly all actives have AC50 up to about 26 µM;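 note: cells exposed to compound for 48 hours before readout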). The settings on record: JHH-DIPG-1 glioma viability, CellTiter-Glo ATP luminescence.
Experiment [12] is described as follows: growth inhibition of DIPG cells – cell-based, MIPE5.0 library, qHTS (AID 1347068; cut-off not given, nearly all actives have IC50 up to about 30 µM). To be noted: SU-DIPG-XXV viability. (qHTS replaces the single test concentration by a dilution series.)

The inhibition is the drop in the measured response relative to a control, in per cent. In the case of `CCOC(=O)C1=C(C)NC(C)=C(C(=O)OC)C1c1cccc([N+](=O)[O-])c1` (stereo unspecified), in experiment [1], the period change was 0.21 h (inactive). The inhibition in experiment [2] was -2% (inactive). The fluorescence ratio (interference) in experiment [3] is 0.9 (inactive). Also, the result in experiment [4] was inactive.

With `NS(=O)(=O)c1cc2c(cc1Cl)NCNS2(=O)=O`, the inclusion score in experiment [5] stood at 2. Moreover, the period change in [1] was 0.06 h (inactive). Besides, the inhibition in [2] was -1% (inactive). Also, in experiment [3], the fluorescence ratio (interference) was 1 (inactive). The molecule was classed as inactive in experiment [6], in [7], in [8], in experiment [9], in experiment [10] and in [11]. Also, the molecule was classed as inactive in experiment [12] and in experiment [4].

Molecule `CC(C[N+](C)(C)C)OC(N)=O` (stereo unspecified) gave an inclusion score in [5] of 2. Besides, the period change in experiment [1] was -0.04 h (inactive). The inhibition in [2] is -2% (inactive). Also, in [3], the fluorescence ratio (interference) was 1 (inactive). Moreover, the outcome in experiment [6], in experiment [7], in experiment [8], in [10], in experiment [11] and in experiment [12] was inactive. In addition, the call in experiment [4] was inactive.

`CC(COc1ccccc1)N(CCCl)Cc1ccccc1` (stereo unspecified): the period change in experiment [1] was 0.03 h (inactive). For the same molecule, the inhibition in experiment [2] was -1% (inactive). Moreover, the fluorescence ratio (interference) in experiment [3] was 1 (inactive). The molecule was called inactive in experiment [6], in experiment [7], in [8], in [9], in experiment [10] and in [11]. In addition, the molecule was classed as inactive in experiment [12].

Consider `CCCCNc1cc(C(=O)O)cc(S(N)(=O)=O)c1Oc1ccccc1`, for which the inclusion score in experiment [5] came to 2. For the same molecule, in [1], the period change is 0.11 h (inactive). Further, the inhibition in experiment [2] is -3% (inactive). In experiment [3], the fluorescence ratio (interference) was 0.9 (inactive). Besides, the outcome in experiment [6], in [7], in [8], in experiment [9], in experiment [10] and in experiment [11] was inactive. Besides, the result in [12] and in [4] was inactive.

Turning to `CC1Cc2ccccc2N1NC(=O)c1ccc(Cl)c(S(N)(=O)=O)c1` (stereo unspecified), the inclusion score in experiment [5] is 2. The result in [6], in experiment [7], in [8], in [11] and in experiment [12] was inactive.

In turn, `N[C@@H]1CONC1=O` gave an inclusion score in [5] of 2. The period change in experiment [1] is 0.11 h (inactive). For the same molecule, the inhibition in experiment [2] was -2% (inactive). Also, the fluorescence ratio (interference) in [3] was 0.9 (inactive). The call in [6], in [7], in experiment [8], in [9], in experiment [10] and in [11] was inactive. Besides, the molecule was classed as inactive in experiment [12] and in experiment [4].

As to `CC1=NS(=O)(=O)c2cc(Cl)ccc2N1`, in experiment [1], the period change was 0.13 h (inactive). The inhibition in [2] was -1% (inactive). Also, the fluorescence ratio (interference) in [3] was 1 (inactive). In addition, the molecule was called inactive in experiment [4].

A word on the AC50: it is the concentration giving half of the maximal activity seen. As for `CC(C)C(=O)Nc1ccc([N+](=O)[O-])c(C(F)(F)F)c1`, the period change in experiment [1] is -0.165 h (inactive). In addition, the inhibition in experiment [2] is -1% (inactive). For the same molecule, the fluorescence ratio (interference) in experiment [3] is 1 (inactive). Besides, the call in experiment [6], in experiment [7], in experiment [10], in experiment [11], in [12] and in experiment [4] was inactive. The AC50 in [8] was 18.7 µM (active).
